Among the data in PubChem BioAssay AID504329 (Southern Research Specialized Biocontainment Screening …, 2011) are inhibition values, retold here.

In all, about 340,000 compounds went through this assay and about 1,000 (0.29%) were called active. Rule as the data show it: inconclusive = inhibition above about 27% without an active follow-up result; inactive = below that. A selection follows. Measured potencies and affinities stand elsewhere.

As a reminder, the inhibition is the change of the read-out against control, counted positive when it falls.

This assay can be described thus: NS1A inhibition, H1N1 influenza, cell based functional assay (AID 504329). The settings on record: percent inhibition, at 12.5 µM, stronger effect = higher value.
With `NC1=NC(=O)/C(=C/C=C/c2cccs2)S1`, the inhibition was -14.1% (inactive).
With `COc1ccc(/C=C/C=C2\N=C(SC)SC2=O)cc1`, the inhibition was 18% (inactive).
For `CC(C)CCNC(=O)CCc1nnc2n(CCCOC(C)C)c(=O)c3ccccc3n12`, the inhibition is -5.28% (inactive).
Regarding `Cc1ccc(SCCN)cc1C`, the inhibition was 8.4% (inactive).
For the compound `O=C1CC(c2ccccc2)CN1` (configuration not stated), the inhibition is -20.7% (inactive).
Turning to `COc1cc(CNC2CCC(C)C2)cc(OC)c1` (configuration not stated), the inhibition is 4.05% (inactive).
Turning to `Cc1ccc(SC2=C(Sc3ccc(C)cc3)C(=O)c3ccccc3C2=O)cc1`, the inhibition was 4.19% (inactive).
Take `Cc1ccc(NC2=CC(=O)C(=O)c3ccccc32)cc1`: the inhibition was 2.25% (inactive).
On to `NC(=O)CC(NC(=O)Cc1cccc2ccccc12)c1ccc(N2CCc3ccccc3C2)c([N+](=O)[O-])c1` (configuration not stated), for which the inhibition was 14.5% (inactive).
Regarding `CC1(C)Oc2ccc(NC(=O)c3ccco3)cc2O1`, the inhibition was -10.6% (inactive).
For `CC1N(C)c2cc(NC(=O)c3ccco3)c(P(=O)(Nc3ccc([N+](=O)[O-])cc3)N3CCOCC3)cc2C1(C)C` (configuration not stated), the inhibition is 10.5% (inactive).
With `Cc1ccc(C2(C)NC(=O)N(CC(=O)N3CCN(C(=O)c4cccs4)CC3)C2=O)cc1` (configuration not stated) the figure was -14.4% (inactive); with `Nc1oc2ccccc2c1C(=O)Cc1ccccc1O[C@@H]1O[C@H](CO)[C@@H](O)[C@H](O)[C@H]1O`, -10.9% (inactive).
Consider `COc1cccc(NC(=O)CSc2nnc(C)s2)c1`, for which the inhibition is -8.01% (inactive).
Regarding `COc1ccc(NC(=O)CSc2nnc(C)c(=O)n2N)cc1`, the inhibition is 3.72% (inactive).
Turning to `COc1cccc(NC(=O)CSc2nc(C)cs2)c1`, the inhibition was -1.99% (inactive).
For the compound `COC(=O)c1ccc(NC(=O)CSc2nn3c(=O)c(C)nnc3s2)cc1`, the inhibition was 8.48% (inactive).
Take `CC(C)Oc1ccc(-c2cc(=O)[nH]c(=O)[nH]2)cc1`: the inhibition was 2.31% (inactive).
As to `Cc1c(C(=O)OCC(=O)Nc2cccc(S(N)(=O)=O)c2)oc2c1ccc1ccccc12`, the inhibition was -6.11% (inactive).
With `Cc1cc(=O)n2c3ccccc3n(CC(O)CN3CCC(C)CC3)c2c1C#N` (configuration not stated) the figure was -2.23% (inactive); with `O=C(c1cccc(Cl)c1)N1CCN(C2CCCCCC2)CC1`, -6.08% (inactive); with `O=C(Nc1nccs1)c1ccc(COc2ccccc2)o1`, -27.9% (inactive).
For `COc1ccc(-c2nc(N)n(C(=O)Cc3ccccc3)n2)cc1`, the inhibition is 0.25% (inactive).
To `Cc1ccc(O)c(N=Nc2nccs2)c1` belongs 26.6% (inactive).
With `Oc1ccc(Cl)cc1/C=N/c1nccs1` the figure was -1.76% (inactive); with `O=C(OCC(=O)N1CCN(c2ccccc2)CC1)c1ccc2ncsc2c1`, 3.79% (inactive).
With `CC(C)(CO)NS(=O)(=O)c1ccc2c(c1)C(=O)c1cc(S(=O)(=O)NC(C)(C)CO)ccc1-2` the figure was -3.45% (inactive).
As for `COc1ccc(C(=O)NC2CCc3ccccc32)cc1OC1CCN(C(C)=O)CC1` (configuration not stated), the inhibition is -1.94% (inactive).
`CS(=O)(=O)N1CCc2cc(S(=O)(=O)NCCNS(=O)(=O)c3ccc4c(c3)CCN4S(C)(=O)=O)ccc21`: the inhibition is -9.03% (inactive).
To `Fc1cccc(CN2CCSCC2)c1` belongs -2.65% (inactive); to `O=C(NCC(c1ccco1)N1CCc2ccccc21)C(=O)Nc1ccc(F)cc1F` (configuration not stated), -6.42% (inactive); to `Cc1nc2ccccc2nc1N/N=C/c1ccc(O)cc1`, 13.5% (inactive).
On to `Oc1ccc(/C=N/Nc2cccc(Cl)n2)c(O)c1`, for which the inhibition is 10.3% (inactive).
Take `Cc1cc(N/N=C/c2ccc(O)cc2O)c2ccccc2n1`: the inhibition was 0.21% (inactive).
For the compound `CCN(CC)S(=O)(=O)c1ccc(N/N=C/c2cc(OC)ccc2O)nc1`, the inhibition is 5.6% (inactive).
Take `Clc1nccnc1N/N=C/c1ccc(Br)cc1`: the inhibition was -20.8% (inactive).
With `Oc1cccc(C=NNc2ccccn2)c1` the figure was -19.8% (inactive); with `CCN(CC)S(=O)(=O)c1ccc(N/N=C/c2ccc(O)cc2)nc1`, 7.84% (inactive).
On to `O=[N+]([O-])c1ccccc1/C=N/Nc1nccnc1Cl`, for which the inhibition is 1.6% (inactive).
With `CC(C)(NO)/C(=N/O)c1cccs1` the figure was 3.4% (inactive).
To `CC(C(=O)N1CCc2ccccc21)N1CCN(c2cccc(C(F)(F)F)c2)CC1` (configuration not stated) belongs -0.63% (inactive).
As for `CCOC(=O)CSC1=N/C(=C\c2ccc(OC)c(OC)c2)C(=O)N1C`, the inhibition was 2.72% (inactive).
With `COc1ccc(-c2ccc3nnc(SCC(=O)N4CCCC4)n3n2)cc1`, the inhibition was -5.09% (inactive).
As for `O=C(Nc1nccs1)c1cccnc1Cl`, the inhibition is -9.22% (inactive).
Consider `CCc1nnc(NCn2nc(C)cc2C)s1`, for which the inhibition is 6.15% (inactive).
Consider `Oc1ccc(/C=N/Nc2ccnc3cc(Cl)ccc23)c(O)c1`, for which the inhibition was -16% (inactive).
With `Oc1ccc(/C=N/Nc2nccnc2Cl)cc1`, the inhibition is 5.54% (inactive).
`C=CCc1c(C)nc(C)nc1N/N=C/c1ccc(F)cc1`: the inhibition was -0.47% (inactive).
With `C=CCc1c(C)nc(C)nc1N/N=C/c1ccccc1` the figure was -4.1% (inactive).
As to `Cc1c(OCC(F)(F)F)ccnc1CSc1nc2ccccc2[nH]1`, the inhibition was -9.09% (inactive).
Take `CCOc1ccc(OCCC(=O)N(CCCOC)c2c(N)n(Cc3ccccc3)c(=O)[nH]c2=O)cc1`: the inhibition is -2.75% (inactive).
With `O=C1NC(=O)c2cc3ccccc3cc21`, the inhibition was -8.8% (inactive).
To `O=C(Cn1ccccc1=O)NCc1ccc(F)cc1` belongs -15.8% (inactive); to `CCOc1ccc(NC2=CC(=O)C(=O)c3ccccc32)cc1`, -7.73% (inactive).
Consider `Cc1cccc(NC2=C(NCCO)C(=O)c3ccccc3C2=O)c1`, for which the inhibition is 26.8% (inactive).
To `COC1=C(Nc2ccccc2)C(=O)C(OC)=C(Nc2ccccc2)C1=O` belongs 8.96% (inactive); to `NC1=C(Br)C(=O)c2ccccc2C1=O`, 1.89% (inactive); to `O=C1C(Cl)=C(Nc2ccc(O)cc2)C(=O)c2ccccc21`, 13.6% (inactive).
Take `COc1ccc(NC2=C(NCCO)C(=O)c3ccccc3C2=O)cc1`: the inhibition is 23.4% (inactive).
To `COc1ccc(NC2=C(c3ccc(OC)cc3)C(=O)c3ccccc32)cc1` belongs 5.77% (inactive).
For the compound `COc1ccc(C2=C(Nc3ccccc3)c3ccccc3C2=O)cc1`, the inhibition is -2.55% (inactive).
Consider `CSCCC(=O)NC1CCCN(CCc2ccccc2)C1` (configuration not stated), for which the inhibition is -10.8% (inactive).
In the case of `O=C(NC1=NCCS1)c1cc(-c2cccs2)nc2ccccc12`, the inhibition was 1.99% (inactive).
With `Clc1cccc(CN2CCCCCCC2)c1Cl` the figure was -8.07% (inactive); with `COc1cc(C2NC(=O)NC(C)=C2C(=O)OC2CCC(C)CC2)ccc1O` (configuration not stated), -1.48% (inactive).
For the compound `CCC(=O)Nc1nc(-c2ccccc2)nc(SC)c1C(C)=O`, the inhibition is 5.59% (inactive).
Consider `O=C(NCCCN1CCCC1=O)C(=O)NCC1OCCCN1S(=O)(=O)c1cc(F)ccc1F` (configuration not stated), for which the inhibition was -6.67% (inactive).
For the compound `Cc1ccc(C(=O)N2CCN(c3ccc(NC(=O)c4cccnc4Cl)cc3)CC2)cc1`, the inhibition is 0.28% (inactive).
As for `CC(=O)c1ccc(NC2=C(N3CCOCC3)C(=O)c3ccccc3C2=O)cc1`, the inhibition was 3.86% (inactive).
For the compound `COC1=C(Nc2ccc(OC)cc2)C(=O)C(OC)=C(Nc2ccc(OC)cc2)C1=O`, the inhibition is 0.15% (inactive).
Turning to `COc1ccc(NC2=C(NC(C)=O)C(=O)c3ccccc3C2=O)cc1`, the inhibition is 0.92% (inactive).
Regarding `O=C1C(Cl)=C(Nc2ccccc2)C(=O)c2ccccc21`, the inhibition was -3.5% (inactive).
For the compound `COc1ccc(C2=C(Nc3ccc(C)cc3)c3ccccc3C2=O)cc1`, the inhibition is -3.38% (inactive).
With `Cc1ccc(NC2=C(Cl)C(=O)c3ccccc3C2=O)cc1`, the inhibition is 2.23% (inactive).
To `Cc1ccc(NC2=C(N3CCCCC3)C(=O)c3ccccc3C2=O)cc1` belongs 28.7% (inactive).
In the case of `CCN(CC)c1ccc(NC2=C(Cl)C(=O)c3ccccc3C2=O)cc1`, the inhibition is 27.5% (inactive).
To `CC(C)CC(OC(=O)c1cccs1)C(=O)NCC1CCCO1` (configuration not stated) belongs 11.2% (inactive); to `COc1ccccc1N1CCN(C(=O)c2ccc(S(=O)(=O)N3CCCC3)cc2)CC1`, 4.29% (inactive); to `COc1ccc(NC(=O)COC(=O)CCc2ccc(S(=O)(=O)N3CCOCC3)cc2)cc1Cl`, -1.5% (inactive).
As for `CCOC(=O)c1sc2nc(N3CCOCC3)c3c(c2c1N)CCC3`, the inhibition is 8.09% (inactive).
Turning to `Cc1ccc(CNC(=O)Cn2nnc3ccccc3c2=O)cc1`, the inhibition was -3.7% (inactive).
Consider `COC(=O)c1ccc(NC(=S)NC2CC(C)(C)NC(C)(C)C2)cc1`, for which the inhibition is -11.7% (inactive).
To `CCOC(=O)C1(CCCc2ccccc2)CCN(C(=O)c2cnn(CC)c2)CC1` belongs 0.777% (inactive); to `O=C(NC(=S)Nc1ccc(F)c([N+](=O)[O-])c1)c1ccccc1F`, 6.76% (inactive).
On to `COc1cc(/C=C/C(=O)OCC(=O)NCCN2C(=O)CSC2=O)ccc1OCC#N`, for which the inhibition was 1.99% (inactive).
Consider `CC(C)CN(C(=O)CCC(=O)OCc1ccc(Cl)cc1Cl)c1c(N)n(CC(C)C)c(=O)[nH]c1=O`, for which the inhibition is -1.56% (inactive).
To `CCN(Cc1ccccc1)c1ccc(/C=N/NS(=O)(=O)c2ccc(C)c([N+](=O)[O-])c2)cc1` belongs -1.19% (inactive); to `CCN(CC)c1ccc(N=Nc2nn(C)c(C)c2[N+](=O)[O-])cc1`, 9.15% (inactive); to `Cn1c2c(c(=O)n(C)c1=O)C(c1ccc(F)cc1)C(C#N)=C(N)O2` (configuration not stated), -0.36% (inactive).
As for `Cc1cccc(/C=N/NC(=O)c2ccc(NC(=O)c3ccccc3C)cc2)n1`, the inhibition is -6.91% (inactive).
With `CCNC(=O)C(=O)N1CCC2(CC1)OCCN2S(=O)(=O)c1ccc(C)cc1`, the inhibition is 5.17% (inactive).
On to `CCC(/C=C1\Sc2ccc(OC)cc2N1CC)=C\c1sc2ccc(OC)cc2[n+]1CCCS(=O)(=O)[O-]`, for which the inhibition was -0.43% (inactive).
With `CCC(=O)/C=C1\Sc2ccc(OC)cc2N1CCO`, the inhibition is 7.02% (inactive).
To `O=C(COC(=O)/C=C/c1ccccc1[N+](=O)[O-])NC1CC1` belongs 0.04% (inactive); to `OCCN(Cc1ccccc1)Cc1ncccc1O`, -15.6% (inactive); to `CCN(CC)Cc1ccccn1`, 0.25% (inactive).
For the compound `CCn1c(SCC(=O)NC(C)c2ccccc2)nc2ccccc21` (configuration not stated), the inhibition was 6.4% (inactive).
